In the supplement of paper PMC11732987, “Enantioselective OTUD7B fragment discovery through chemoproteomics screening and high-throughput optimisation” (Communications Chemistry, 2025):

Columns and labels:
Experiment in all cases: log2 ratio of Biotin-Ahx-Ub-VS probe labelling (fragment/DMSO); higher = less target engagement (more negative = stronger competition), active = hit call of the paper (q ≤ 0.05, log2 ratio ≤ -1)
Details in all cases: compound concentration: 200 uM; treatment time: 3 h
[1] = target: T1, ALG13 (UniProt Q9NP73)
T1 sequence (whole entry): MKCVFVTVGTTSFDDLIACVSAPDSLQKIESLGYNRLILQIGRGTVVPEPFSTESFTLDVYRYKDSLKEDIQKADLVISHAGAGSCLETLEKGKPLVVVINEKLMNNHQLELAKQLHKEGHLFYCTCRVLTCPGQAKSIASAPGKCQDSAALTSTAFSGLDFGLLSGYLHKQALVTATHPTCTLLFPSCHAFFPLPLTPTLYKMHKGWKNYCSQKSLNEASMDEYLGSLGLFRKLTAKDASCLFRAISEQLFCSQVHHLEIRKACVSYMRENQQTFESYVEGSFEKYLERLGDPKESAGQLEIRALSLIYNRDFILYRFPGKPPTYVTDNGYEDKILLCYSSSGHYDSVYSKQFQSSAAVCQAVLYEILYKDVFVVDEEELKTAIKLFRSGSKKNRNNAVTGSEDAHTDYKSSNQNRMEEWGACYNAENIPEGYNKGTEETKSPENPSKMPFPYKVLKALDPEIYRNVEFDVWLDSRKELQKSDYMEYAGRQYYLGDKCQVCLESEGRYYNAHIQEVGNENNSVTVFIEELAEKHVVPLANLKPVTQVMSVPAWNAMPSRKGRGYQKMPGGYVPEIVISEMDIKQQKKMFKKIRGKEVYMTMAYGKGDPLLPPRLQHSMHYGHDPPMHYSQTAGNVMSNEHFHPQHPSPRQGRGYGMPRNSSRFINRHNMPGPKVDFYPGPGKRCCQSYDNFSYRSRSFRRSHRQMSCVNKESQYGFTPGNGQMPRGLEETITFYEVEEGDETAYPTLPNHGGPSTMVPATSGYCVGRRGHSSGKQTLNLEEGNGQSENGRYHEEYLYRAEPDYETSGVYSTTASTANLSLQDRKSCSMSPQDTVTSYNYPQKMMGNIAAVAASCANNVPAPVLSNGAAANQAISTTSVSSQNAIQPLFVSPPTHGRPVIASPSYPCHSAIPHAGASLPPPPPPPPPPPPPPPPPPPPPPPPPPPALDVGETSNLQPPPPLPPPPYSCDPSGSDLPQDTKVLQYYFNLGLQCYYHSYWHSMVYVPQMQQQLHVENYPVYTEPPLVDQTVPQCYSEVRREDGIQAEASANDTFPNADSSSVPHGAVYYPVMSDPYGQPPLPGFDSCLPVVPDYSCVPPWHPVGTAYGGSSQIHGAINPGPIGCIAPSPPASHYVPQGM
Procedure, shortened: (§1)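 HEK293T lysate, 495 µg per sample in Tris/CHAPS/IGEPAL buffer with protease inhibitors, was treated in triplicate with fragment at 200 µM or vehicle for 3 h and then with Biotin-Ahx-Ub-VS at 0.5 µM final for 1 h. Labelled DUBs were NeutrAvidin-enriched, digested with LysC and trypsin, and run by diaPASEF LC-MS/MS. Spectronaut label-free quantities were global-median-normalised, and values are average log2 fragment/vehicle ratios by unpaired t-test on proteins with ≥2 unique peptides.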

[2] = target: ATXN3 (UniProt P54252)
Procedure, shortened: as §1

[3] = target: T2, BAP1 (UniProt Q92560)
T2 sequence (whole entry): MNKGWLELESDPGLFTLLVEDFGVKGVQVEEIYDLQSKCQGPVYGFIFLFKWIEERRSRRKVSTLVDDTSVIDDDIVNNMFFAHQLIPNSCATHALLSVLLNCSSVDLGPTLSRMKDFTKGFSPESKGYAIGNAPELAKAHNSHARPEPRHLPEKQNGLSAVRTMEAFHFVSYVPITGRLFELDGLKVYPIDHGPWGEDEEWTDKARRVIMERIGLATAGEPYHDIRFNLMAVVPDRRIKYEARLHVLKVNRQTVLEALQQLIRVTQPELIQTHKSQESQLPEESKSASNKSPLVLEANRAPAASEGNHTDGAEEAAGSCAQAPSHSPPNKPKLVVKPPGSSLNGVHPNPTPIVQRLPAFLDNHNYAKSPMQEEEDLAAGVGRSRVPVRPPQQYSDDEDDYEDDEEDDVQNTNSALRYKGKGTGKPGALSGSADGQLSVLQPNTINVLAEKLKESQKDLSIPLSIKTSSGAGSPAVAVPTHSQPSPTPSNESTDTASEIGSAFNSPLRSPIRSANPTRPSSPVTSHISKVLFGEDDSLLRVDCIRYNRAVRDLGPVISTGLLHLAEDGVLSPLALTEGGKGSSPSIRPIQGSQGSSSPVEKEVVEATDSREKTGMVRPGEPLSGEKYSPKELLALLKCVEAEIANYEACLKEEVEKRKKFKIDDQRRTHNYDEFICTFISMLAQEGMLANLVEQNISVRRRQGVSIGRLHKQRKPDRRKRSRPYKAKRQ
Procedure, shortened: as §1

[4] = target: EIF3F (UniProt O00303)
Procedure, shortened: as §1

[5] = target: EIF3H (UniProt O15372)
Procedure, shortened: as §1

[6] = target: T3, FAM105A (UniProt Q9NUU6)
T3 sequence (whole entry): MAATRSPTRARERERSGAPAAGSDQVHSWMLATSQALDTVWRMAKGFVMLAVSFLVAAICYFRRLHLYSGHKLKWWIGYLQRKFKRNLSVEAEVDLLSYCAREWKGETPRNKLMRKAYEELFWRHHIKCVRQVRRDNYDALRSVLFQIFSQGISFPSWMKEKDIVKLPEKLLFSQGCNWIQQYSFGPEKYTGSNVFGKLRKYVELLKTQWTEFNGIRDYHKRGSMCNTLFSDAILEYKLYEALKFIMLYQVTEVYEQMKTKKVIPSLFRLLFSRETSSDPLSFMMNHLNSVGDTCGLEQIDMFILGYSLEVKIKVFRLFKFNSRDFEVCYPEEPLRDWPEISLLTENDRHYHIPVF
Procedure, shortened: as §1

[7] = target: OTUB1 (UniProt Q96FW1)
Procedure, shortened: as §1

[8] = target: T4, OTUD4 (UniProt Q01804)
T4 sequence (whole entry): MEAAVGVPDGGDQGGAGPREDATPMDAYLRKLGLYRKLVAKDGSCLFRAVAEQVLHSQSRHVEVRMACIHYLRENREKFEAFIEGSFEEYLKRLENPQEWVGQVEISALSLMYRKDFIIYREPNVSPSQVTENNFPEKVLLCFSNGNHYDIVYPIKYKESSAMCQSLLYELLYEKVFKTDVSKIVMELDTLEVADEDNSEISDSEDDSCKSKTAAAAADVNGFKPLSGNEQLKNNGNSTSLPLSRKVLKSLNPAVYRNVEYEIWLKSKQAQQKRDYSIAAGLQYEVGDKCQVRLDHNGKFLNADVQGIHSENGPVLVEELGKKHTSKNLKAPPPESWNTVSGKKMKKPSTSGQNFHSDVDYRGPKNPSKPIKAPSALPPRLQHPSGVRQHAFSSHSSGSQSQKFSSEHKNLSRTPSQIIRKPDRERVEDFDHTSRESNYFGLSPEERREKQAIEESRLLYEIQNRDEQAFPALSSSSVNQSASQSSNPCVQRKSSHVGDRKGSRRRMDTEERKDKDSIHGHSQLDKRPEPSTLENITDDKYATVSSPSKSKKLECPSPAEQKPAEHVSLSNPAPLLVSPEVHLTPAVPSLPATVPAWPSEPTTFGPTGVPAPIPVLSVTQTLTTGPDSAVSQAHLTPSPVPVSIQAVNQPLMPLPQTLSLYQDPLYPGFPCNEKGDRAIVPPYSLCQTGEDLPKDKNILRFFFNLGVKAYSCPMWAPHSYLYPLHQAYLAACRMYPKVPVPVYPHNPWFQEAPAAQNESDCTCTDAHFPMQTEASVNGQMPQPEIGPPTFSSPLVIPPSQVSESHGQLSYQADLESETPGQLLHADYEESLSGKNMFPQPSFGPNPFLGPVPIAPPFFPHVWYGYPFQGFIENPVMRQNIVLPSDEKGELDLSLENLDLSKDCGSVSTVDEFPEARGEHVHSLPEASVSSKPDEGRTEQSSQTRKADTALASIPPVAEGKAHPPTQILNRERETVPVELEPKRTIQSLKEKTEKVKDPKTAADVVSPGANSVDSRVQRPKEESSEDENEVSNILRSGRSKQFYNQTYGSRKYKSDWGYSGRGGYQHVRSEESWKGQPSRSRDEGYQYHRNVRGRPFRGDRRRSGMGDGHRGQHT
Procedure, shortened: as §1

[9] = target: T5, OTUD5 (UniProt Q96G74)
T5 sequence (whole entry): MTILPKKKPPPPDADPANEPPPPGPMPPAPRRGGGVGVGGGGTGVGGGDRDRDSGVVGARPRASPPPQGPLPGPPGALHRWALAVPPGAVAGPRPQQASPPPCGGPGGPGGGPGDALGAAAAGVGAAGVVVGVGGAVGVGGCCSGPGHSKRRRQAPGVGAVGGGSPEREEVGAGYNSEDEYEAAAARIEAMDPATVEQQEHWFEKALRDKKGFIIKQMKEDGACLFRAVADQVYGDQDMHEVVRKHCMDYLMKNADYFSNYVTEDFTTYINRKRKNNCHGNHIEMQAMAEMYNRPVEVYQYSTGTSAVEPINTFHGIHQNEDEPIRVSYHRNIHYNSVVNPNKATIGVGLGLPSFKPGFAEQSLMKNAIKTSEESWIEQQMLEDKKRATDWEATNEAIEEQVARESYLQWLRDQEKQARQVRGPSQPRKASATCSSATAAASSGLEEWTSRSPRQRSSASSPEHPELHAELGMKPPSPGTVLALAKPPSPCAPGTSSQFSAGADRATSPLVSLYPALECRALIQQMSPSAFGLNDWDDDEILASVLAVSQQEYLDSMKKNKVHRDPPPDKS
Procedure, shortened: as §1

Measured: log2 ratio of Biotin-Ahx-Ub-VS probe labelling

Sequence of OTUB1 (Q96FW1 whole entry): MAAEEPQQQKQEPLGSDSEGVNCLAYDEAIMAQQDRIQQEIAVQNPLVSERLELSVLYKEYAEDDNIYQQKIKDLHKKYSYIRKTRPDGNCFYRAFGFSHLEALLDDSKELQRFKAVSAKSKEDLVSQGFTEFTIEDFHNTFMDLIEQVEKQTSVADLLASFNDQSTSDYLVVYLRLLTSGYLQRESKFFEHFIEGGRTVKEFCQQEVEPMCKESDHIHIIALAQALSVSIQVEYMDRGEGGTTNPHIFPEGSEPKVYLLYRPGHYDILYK
Sequence of ATXN3 (P54252 whole entry): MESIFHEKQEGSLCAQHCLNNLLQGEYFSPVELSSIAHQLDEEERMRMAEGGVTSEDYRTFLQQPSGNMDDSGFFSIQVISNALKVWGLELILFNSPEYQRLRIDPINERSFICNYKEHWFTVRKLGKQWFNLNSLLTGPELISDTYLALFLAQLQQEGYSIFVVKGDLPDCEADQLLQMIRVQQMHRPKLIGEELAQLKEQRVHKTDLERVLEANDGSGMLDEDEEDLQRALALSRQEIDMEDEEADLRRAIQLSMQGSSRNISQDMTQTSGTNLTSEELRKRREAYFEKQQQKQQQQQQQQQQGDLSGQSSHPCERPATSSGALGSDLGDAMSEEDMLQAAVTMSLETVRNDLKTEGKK
Sequence of EIF3H (O15372 whole entry): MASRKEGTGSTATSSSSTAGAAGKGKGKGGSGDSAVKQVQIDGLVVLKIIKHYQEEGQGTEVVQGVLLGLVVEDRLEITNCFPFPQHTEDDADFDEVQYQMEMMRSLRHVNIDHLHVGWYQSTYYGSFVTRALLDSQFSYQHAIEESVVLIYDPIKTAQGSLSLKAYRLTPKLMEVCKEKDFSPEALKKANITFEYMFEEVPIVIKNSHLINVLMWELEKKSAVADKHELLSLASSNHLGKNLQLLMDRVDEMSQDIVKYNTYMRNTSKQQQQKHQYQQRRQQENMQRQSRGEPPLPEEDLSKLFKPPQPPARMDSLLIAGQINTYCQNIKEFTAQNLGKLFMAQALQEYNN
Sequence of EIF3F (O00303 whole entry): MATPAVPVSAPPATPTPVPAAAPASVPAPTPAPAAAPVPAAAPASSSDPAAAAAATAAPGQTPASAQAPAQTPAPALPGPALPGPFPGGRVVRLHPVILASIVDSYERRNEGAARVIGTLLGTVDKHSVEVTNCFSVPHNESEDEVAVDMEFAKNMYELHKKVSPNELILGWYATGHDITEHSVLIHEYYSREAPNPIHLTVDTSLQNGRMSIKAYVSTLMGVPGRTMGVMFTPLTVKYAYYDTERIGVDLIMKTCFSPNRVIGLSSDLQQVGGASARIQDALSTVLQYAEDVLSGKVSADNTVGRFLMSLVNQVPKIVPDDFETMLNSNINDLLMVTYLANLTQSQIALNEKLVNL

Cl.Cn1c(CNC(=O)CCl)nc2cccnc21
active: [3] -1.32
inactive: [1] 0.0884 | [2] -0.424 | [4] -0.0906 | [5] 0.0923 | [6] -0.0642 | [7] -0.136 | [8] -0.388 | [9] -0.323
